Only some compounds are listed: those with a hit (about 6.9% of all), similar ones and a draw of the others.
SKKanGAS inh = SKKanGAS growth inhibition; S. pyogenes SKKanGAS, kanamycin growth, BacTiter-Glo, 6 h; actives 1.3% (n = 300,000); inhibition, % at 7.5 µM;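 active = mean replicate score, as percent of positive control median, at least 50; inconclusive = mean below 50 but one replicate at or above 50; inactive = mean and every replicate below 50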;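 also: strain carries kanamycin resistance gene driven by streptokinase promoter and grows in 40 µg/ml kanamycin; loss of luminescence reflects streptokinase promoter inhibition or plain growth inhibition; 0% = median of DMSO wells and 100% = positive control at its reference dose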
Beta apoptosis = blocks beta cell apoptosis. INS-1E cytokine-induced death, ATP luminescence, 48 h; percent of positive-control rescue, neutral wells zero. protection from apoptosis, % (concentration not given with the values). actives 0.8% (n = 300,000). AID 435005;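 active = Every replicate reaches about 75%, or at least half do and their mean reaches it too, limit read from the data; inconclusive = At least half of replicates reach the limit but their mean does not; inactive = Under half of replicates reach the limit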;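 also: 0% = cytokine-treated negative control wells and 100% = positive control rescue; higher means more ATP so stronger rescue from cytokine killing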
CSC inhib = cancer stem cell inhibition; AID 2717; cancer stem cell-like cells viability, luminescence; inhibition, % at 7.5 µM; actives 1.1% (n = 300,000); in the data active = inhibition above about 75%; inconclusive = no clear call, values can overlap the other calls; tested in HMLE shEcad cells
MPTP block = blocks calcium-induced mitochondrial swelling. isolated mouse mitochondria, Ca2+ swelling absorbance, 30 min. inhibition, % at 10 µM. actives 1.4% (n = 360,000);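 active = inhibition of 50% or more, scaled per plate between neutral and stimulator controls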;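 also: 0% = DMSO wells given calcium and 100% = 1 mM EGTA wells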
NR3A LBD binder = NR3A (human) ligand-binding domain modulation. NR3A LBD differential scanning fluorimetry, Tm shift; 0% = protein alone, 100% = glycine-bound protein. Tm shift relative to glycine control, % at 25 µM. actives 2.5% (n = 340,000);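 active = melting temperature shift of at least 10% of the positive control shift, at one fixed dose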
Mdm2 MdmX PPI = human Mdm2/MdmX binding inhibition. O15151+Q00987. SaOS-2 split-luciferase Mdm2/MdmX complementation, luminescence. actives 3% (n = 330,000). inhibition, % at 8 µM;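 active = inhibition of at least 50% at 8 µM in the primary screen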
Mdm2 MdmX conf = human Mdm2/MdmX binding inhibition, confirmed. shares compounds with Mdm2 MdmX PPI. luminescent assay. inhibition, % at 8 µM. actives 55% (n = 10,000); in the data active = inhibition above about 40%
Full FLuc ctr = counter-screen for Mdm2/MdmX inhibitors: full-length luciferase. shares compounds with Mdm2 MdmX PPI. SaOS-2 full-length luciferase counterscreen, luminescence. inhibition, % at 8 µM. actives 77% (n = 6,200). AID 504607;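 active = mean inhibition at 8 µM reaching about 37%, which flags the compound as non-specific, limit read from the data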;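 also: p53-null SaOS-2 cells with luciferase driven by a doxycycline-inducible promoter; compound on cells about two nights before reading with doxycycline added after day one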
* hit, by the source's call; u = inconclusive; x = not tested or not shown.

SMILES | SKKanGAS inh | Beta apoptosis | CSC inhib | MPTP block | NR3A LBD binder | Mdm2 MdmX PPI | Mdm2 MdmX conf | Full FLuc ctr
C[C@@H]1[C@@H](Sc2ccccc2)CC(=O)O[C@@H]1c1ccc(-c2ccccc2)cc1 | 7.3 | x | 19.8 | 0.1 | 1.9 | 97.4* | 62.8* | 51.2*
CC1(C(=O)OCC(=O)NC(=O)c2ccccc2)CC1(Cl)Cl (stereo not given) | 6.5 | -3.7 | 10.9 | -0.2 | -0.4 | 16.3 | x | x
C[C@]12c3[nH]c4cc(-c5ccco5)ccc4c3CCN1C(=O)[C@@H](CC(=O)NCc1cccc(C(F)(F)F)c1)C[C@@H]2C(=O)N1CCCCC1 | x | x | x | -1.3 | 0.3 | 85.2* | -1.2 | x
Cc1oc2cc(O)cc(C)c2c(=O)c1-c1cnn(-c2ccccc2)c1 | 17.3 | 5.4 | 27.7 | -0.7 | 3.3 | 57.8* | 23.7 | x
COc1ccc(C(=O)N/N=C/c2cc(Br)ccc2O)cc1OC | 85.8* | 103.6* | 36.4 | 6.0 | -32.7 | 67.0* | 64.2* | 29.6
Cc1cc(F)ccc1NC(=O)C1CSC2(C)CCC(=O)N12 (stereo not given) | -5.5 | -5.5 | -9.8 | -1.2 | 0.9 | 40.4 | x | x
CCc1ccc(S(=O)(=O)N2c3ccc(C)cc3C3CN(C)CCC32)cc1 (stereo not given) | x | 9.3 | -30.1 | 1.0 | 0.1 | 24.9 | x | x
COc1ccc(Nc2nc(N)c(C(=O)c3ccc(F)cc3)s2)cc1 | 2.9 | 3.3 | 62.1 | 0.6 | -18.9 | 50.5* | 52.1* | 81.2*
CC(=O)N/N=C/c1c(C)[nH]n(-c2ccccc2)c1=O | -13.3 | 2.9 | 0.2 | 0.3 | -2.4 | -28.5 | x | x
C[C@@H]1C=CC(=O)O[C@@H]1c1ccc(C(F)(F)F)cc1 | 4.1 | 6.3 | 91.7* | x | x | 75.7* | 69.2* | 9.1
O=C(N/N=C/c1ccc(F)cc1)c1ccncc1 | -3.4 | -9.4 | -11.7 | 0.2 | -1.8 | -0.8 | x | x
CC(=O)Nc1ccc(Nc2nc(-c3c(C)nc4ccccn34)cs2)cc1 | 5.9 | 4.7 | 59.1 | 31.3 | 13.5* | 66.2* | 46.9* | 66.0*
COc1cccc(NC(=O)NCCC2=CCCCC2)c1 | -8.8 | 10.0 | 3.2 | 11.8 | 0.3 | -46.7 | x | x
COc1ccc(-c2ccnc(-c3ccc(O)cc3)n2)cc1 | -0.4 | -0.1 | -7.1 | 0.5 | -2.8 | 51.7* | 39.6 | 83.9*
O=C1c2ccccc2-c2n[nH]c(=O)c3ccc(N4CCCCC4)c1c23 | 32.8 | 0.5 | -6.1 | 1.0 | -3.4 | 52.4* | 14.8 | x
Cc1cc(C(=O)N/N=C/C=C/c2ccccc2)n[nH]1 | -9.6 | 3.1 | -4.6 | 0.0 | -429.0 | -3.2 | x | x
O=C(O)Cc1ccc(NC(=O)COc2ccc3ccccc3c2)cc1 | 1.6 | x | x | -1.2 | 0.3 | 32.2 | x | x
CN(C)CCN1CCN(C2CN(Cc3cn(Cc4ccccc4C(F)(F)F)nn3)S(=O)(=O)C2)CC1 (stereo not given) | x | x | x | -0.8 | x | x | x | x
CCOc1ccc(-n2nnnc2SCC(=O)Nc2ccc(NC(C)=O)cc2)cc1 | -3.3 | -5.4 | -0.7 | 0.9 | -1.4 | 57.3* | 5.7 | x
NC(=O)c1ccc[n+](CC(=O)Nc2ccccc2C(=O)O)c1 | -1.7 | -7.0 | -5.0 | -0.8 | -2.2 | 4.6 | x | x
O=C(CSc1nnc2c3ccccc3c3ccccc3c2n1)Nc1ccccc1F | 9.4 | -4.9 | 13.9 | -0.6 | 3.5 | 75.7* | -3.2 | x
Cc1cc2c(cc1C)CSC(c1ccc(O)cc1)SC2 | -0.7 | -1.4 | -22.0 | 1.9 | 7.9 | 32.2 | x | x
Cc1sc2ncnc(N3CCC(C(=O)Nc4ccc(S(N)(=O)=O)cc4)CC3)c2c1C | x | -8.3 | x | -1.9 | -7.2 | 61.2* | 42.5* | 71.8*
O=C(CNC(=O)c1ccccc1)N=Nc1c(O)[nH]c2ccc(Br)cc12 | 11.9 | 5.2 | x | -0.1 | -12.1 | 43.7 | x | x
COc1ccc(-c2c(-c3cc(OC)cc(OC)c3)n(C)c3ccc(-c4ccc(S(N)(=O)=O)cc4)cc23)cc1 | x | -2.9 | 1.8 | 0.1 | -4.8 | 56.7* | 40.0 | 80.3*
